Data from PubChem BioAssay AID1053173 (Broad Institute, 2014).
Out of some 1,500 compounds screened, about 390 (26%) were called active. How the calls were made is not given here. These entries were drawn from the full list. Results with a measured potency or affinity are listed apart.

Biological target: Histone-lysine N-methyltransferase NSD2 (Homo sapiens) (UniProt O96028)
Test: NSD2 methyltransferase inhibitors, dose response, biochemical, AlphaScreen, cherry-picked samples (AID 1053173);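 further: 0% = neutral control wells and -100% = positive control wells on each plate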
Settings: NSD2 H4 peptide methylation, 120 min; series mostly up to 10 µM; activity change, negative = inhibition: at the top concentration

Sequence of Histone-lysine N-methyltransferase NSD2 (Homo sapiens) (O96028 whole entry, looked up): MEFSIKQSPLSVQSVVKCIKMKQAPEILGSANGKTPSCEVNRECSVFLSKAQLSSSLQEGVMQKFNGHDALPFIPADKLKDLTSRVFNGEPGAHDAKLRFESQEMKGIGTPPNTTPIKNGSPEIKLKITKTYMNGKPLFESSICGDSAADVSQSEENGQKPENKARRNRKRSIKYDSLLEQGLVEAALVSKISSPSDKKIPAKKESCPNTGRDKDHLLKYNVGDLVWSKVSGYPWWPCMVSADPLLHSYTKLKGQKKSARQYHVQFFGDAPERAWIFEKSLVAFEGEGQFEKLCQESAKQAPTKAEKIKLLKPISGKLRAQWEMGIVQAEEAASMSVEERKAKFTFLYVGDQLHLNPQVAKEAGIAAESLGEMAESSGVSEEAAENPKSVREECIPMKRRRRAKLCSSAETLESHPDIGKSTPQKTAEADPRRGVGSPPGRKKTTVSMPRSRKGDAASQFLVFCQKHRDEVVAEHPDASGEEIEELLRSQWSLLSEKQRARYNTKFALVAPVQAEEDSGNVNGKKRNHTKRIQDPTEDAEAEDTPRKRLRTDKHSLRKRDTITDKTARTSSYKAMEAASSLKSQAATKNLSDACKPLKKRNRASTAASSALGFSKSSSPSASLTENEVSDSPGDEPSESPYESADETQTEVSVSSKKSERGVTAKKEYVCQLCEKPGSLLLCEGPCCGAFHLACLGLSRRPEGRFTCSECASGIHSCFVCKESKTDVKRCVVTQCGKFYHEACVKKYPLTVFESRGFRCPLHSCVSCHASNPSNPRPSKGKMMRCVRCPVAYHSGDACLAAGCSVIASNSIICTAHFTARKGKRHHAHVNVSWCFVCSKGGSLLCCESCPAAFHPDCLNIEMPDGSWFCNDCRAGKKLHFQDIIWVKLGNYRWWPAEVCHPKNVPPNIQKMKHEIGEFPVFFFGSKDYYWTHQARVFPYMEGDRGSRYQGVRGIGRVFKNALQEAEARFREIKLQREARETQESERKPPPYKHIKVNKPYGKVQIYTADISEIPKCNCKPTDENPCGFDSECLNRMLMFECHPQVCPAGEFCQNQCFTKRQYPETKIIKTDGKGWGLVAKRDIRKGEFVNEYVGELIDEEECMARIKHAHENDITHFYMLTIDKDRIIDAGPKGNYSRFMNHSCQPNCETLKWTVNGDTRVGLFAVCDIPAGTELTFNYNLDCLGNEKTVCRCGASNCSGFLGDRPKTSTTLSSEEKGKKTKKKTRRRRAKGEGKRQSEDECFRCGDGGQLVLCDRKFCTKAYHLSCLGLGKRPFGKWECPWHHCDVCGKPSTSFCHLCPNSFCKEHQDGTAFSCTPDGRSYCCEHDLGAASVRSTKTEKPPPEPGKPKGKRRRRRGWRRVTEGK

Activity change, negative = inhibition, inactive:
CC1(C)NC(=O)N(CCOCCOc2c(Cl)cc(Cl)cc2Cl)C1=O -1.71%
COc1ccc(CC(=O)NC2CCCCCC2)c(OC)c1 6.08%
CC(C)=NOCC(=O)Nn1c(COc2c(C)cccc2C)nc2ccccc2c1=O -2%
Cc1cc(-c2n[nH]c(=S)n2N=Cc2cccc(OCc3ccccc3)c2)n[nH]1 -12.1%
COc1ccc2nc3cccc(OC)c3nc2c1 -3.46%
C=CCOCC(O)Cn1c(N2CCCC2)nc2c1c(=O)n(C)c(=O)n2C (configuration not stated) -1.1%
CSCCC(NC(=O)c1ccccc1Cl)C(=O)NCC(c1ccc(F)cc1)N1CCOCC1 (configuration not stated) -2.03%
COc1cc(C(=O)NC(C)c2ccc3ccccc3c2)cc(Cl)c1O (configuration not stated) -0.34%
COc1ccc(-c2nnc3n2N=C(C)CS3)cc1 1.71%
COc1cccc(-c2nn3c(-c4ccco4)nnc3s2)c1 1.6%
Cn1c(=O)[nH]c2nnc(-c3ccc(Cl)c(Cl)c3)nc2c1=O 4.68%
CCOc1ccccc1NC(=O)C1CCCN1C(=O)c1cccs1 (configuration not stated) 2.24%
CSc1nc(N)nc(N(C)C)n1 2%
O=C(COC(=O)c1ccccc1F)NC1CC1 3.74%
CCOc1ccc(C(CC(=O)O)NC(=O)C23CC4CC(CC(C4)C2)C3)cc1OC (configuration not stated) -0.984%
Cc1nc([N+](=O)[O-])c(C(=O)OCc2ccccc2F)n1C -1.64%
CNc1c(N)n(Cc2ccccc2)c(=O)[nH]c1=O -0.252%
Cc1ccccc1CS(=O)(=O)CC(O)CN1CCCC1=O (configuration not stated) -1.97%
Nc1c(C(=O)NCc2ccc(F)cc2)c2nc3ccccc3nc2n1CCCN1CCOCC1 14.2%
CCc1ccc(N(CC(=O)NCc2ccc3c(c2)OCO3)C(=O)c2csnn2)cc1 -2.38%
CCc1ccc(NC(=O)c2cc(-c3ccc4c(c3)OCO4)on2)cc1 6.08%
COc1ccc2c(c1)c1nc3ccccc3nc1n2CCn1c(=O)oc2ccccc21 -3.95%
COc1ccc(C)cc1COC(=O)c1[nH]c(C)c(C(C)=O)c1C 3.9%
COc1ccc(N(CC(=O)NCCSc2ccccn2)S(C)(=O)=O)cc1 -0.405%
COc1ccc(CNC(=O)CCCn2nc(C)c([N+](=O)[O-])c2C)cc1OC 4.54%
Cc1nc2cc(C(=O)NCc3cccnc3)ccc2n1-c1ccc(F)cc1F -0.772%
Cc1ccc(C(=O)NCCn2c(N)c(C#N)c3nc4ccccc4nc32)cc1 -3.26%
CCOC(=O)CNC(=O)N1CCC(CCC(=O)N(C)Cc2ccccc2)CC1 0.842%
CCCC(=O)Nc1ccc(C(=O)O)cc1NC(=O)CCC 0.918%
O=C(O)c1ccc2cccnc2c1O 0.387%
COc1cccc(NC(=O)c2ccc3c(c2)OCCO3)c1 -3.43%
COc1ccc(-c2ncncc2-c2ccccc2)c(O)c1 -2.82%
Cc1c([N+](=O)[O-])cc(N2C(=O)C=CC2=O)cc1[N+](=O)[O-] -0.132%
O=C1C=CC(=O)N1c1ccc(N2CCCCC2)cc1 -1.43%
CCOC(=S)SCC(=O)Nc1nc(C)c(C)s1 8.33%
O=C(Nc1nnc(SCc2cccc3ccccc23)s1)C1COc2ccccc2O1 (configuration not stated) -6.81%
NC(=O)C1Cc2ccccc2CN1S(=O)(=O)c1ccc(Cl)s1 (configuration not stated) -1.03%
COc1ccccc1N(C)S(=O)(=O)c1ccc(C(=O)NC2CCCCCC2)cc1 -1.27%
COc1cc(OC)c(C(=O)OC(C)C(=O)NCc2ccc3c(c2)OCO3)cc1OC (configuration not stated) -5.27%
C/C(=N\NC(=O)c1nnn(-c2nonc2N)c1C)c1ccc(-c2ccccc2)cc1 1.79%
CC(=O)c1c(C)[nH]c(C(=O)Nc2ccc(C)cc2Br)c1C -5.53%
O=c1cc(C=NNc2ccccc2)[nH]c(=O)[nH]1 -4.13%
O=C(O)c1cc(N/N=C/c2ccc3c(c2)OCO3)ccc1Cl -0.549%
Cc1noc(C)c1S(=O)(=O)N1CCN(S(=O)(=O)c2ccccc2C#N)CC1 4.24%
CCCC(CCC(=O)Nc1cccc([N+](=O)[O-])c1)C(=O)O (configuration not stated) -0.707%
COc1cc(C(=O)Oc2cccc(/C=N/NC(=O)c3cccnc3)c2)cc(OC)c1OC -2.82%
CNC(=S)NC(CC(=O)OC)c1ccc2c(c1)OCO2 (configuration not stated) 3.44%
CC[n+]1c(/C=C/Nc2ccccc2)oc2ccccc21 0.086%
Cc1cc(Cl)c(OCCN2C(=O)NC(C)(C)C2=O)c(Br)c1 -0.445%
COc1ccc(/C=C/C(=O)OCC(=O)NCC2CCCO2)cc1 (configuration not stated) 3.92%
COc1ccccc1CN(Cc1cc2cc3c(cc2[nH]c1=O)OCCO3)Cc1nnnn1Cc1ccco1 -4.86%
CCOC(=O)CN(C(=O)COc1nc(-c2ccccc2)cc(C)c1C#N)c1ccccc1 -0.665%
COc1ccc(C(=O)Nc2ccc3[nH]ccc3c2)cc1OC 4.26%
COc1ccc(C(=O)Cc2nnc(C)s2)cc1 -1.01%
COc1cc(N)c(C(=O)c2nccc3cc(OC)c(OC)cc23)cc1OC -2.98%
C/C(=N/NC(=O)CCc1ccccc1)c1ccco1 -2.07%
Cc1ccccc1NC(=O)CN1CCC(C(=O)c2ccc3c(c2)OCCO3)CC1 -2.43%
COc1ccc(C2=NNC(c3cccs3)=Nc3ccc(OC)cc32)cc1 -11.7%
COc1ccc(-n2nnnc2-c2cnc(N3CCCC3)nc2C(F)(F)F)cc1 1.7%
Cc1cc(C)n(-c2ncccc2[N+](=O)[O-])n1 -2.95%
O=[N+]([O-])c1cc2ncccc2c2ncccc12 -1.34%
COc1ccc(/C=C(\C#N)C(=O)N2COCC2(C)C)cc1 -1.43%
COc1ccc(NC(=O)CN(C)S(=O)(=O)c2ccc(C)cc2)c([N+](=O)[O-])c1 -2.22%
C=CCc1cccc2cc(C(=O)Nc3ccc(NC(C)=O)cc3)c(=O)oc12 0.142%
COC(=O)c1cc(NC(=O)Nc2cc(OC)ccc2OC)cc(C(=O)OC)c1 0.332%
N=C1/C(=C\c2ccc(Br)o2)C(=O)N=C2SC(CC(=O)N3CCCCC3)=NN12 -4.58%
COc1ccc(/C=C2\N=C(C(C)(C)C)OC2=O)c(OC)c1 -1.37%
O=C(c1ccccc1F)N(Cc1cccs1)C1CCS(=O)(=O)C1 (configuration not stated) -3.94%
Cc1ccc(C(=O)Nc2ccc(Cl)cc2C(F)(F)F)c(Cl)c1 0.435%
CCC1=[N+]([O-])C(C)(/C(C)=N\O)N(O)C1(C)C (configuration not stated) 3.64%
COc1cc(NC(=O)c2[nH]c(C)c(C(C)=O)c2C)cc(OC)c1OC -2.22%
COc1ccc(C2SCCN2S(=O)(=O)c2ccccc2)cc1 (configuration not stated) 1.06%
COc1ccc(NC(=O)C2Cc3c(-c4ccc(Cl)cc4)ccnc3O2)cc1 (configuration not stated) 4.33%
CCN1C(=O)/C(=C\c2ccc(-c3ccc([N+](=O)[O-])cc3OC)o2)SC1=Nc1cccc(C(=O)O)c1 -11.5%
O=C(O)CC1S/C(=N/N=C/c2ccc(-c3ccccc3[N+](=O)[O-])o2)NC1=O (configuration not stated) -2.32%
Nc1ccc2c(c1)OCCOCCOCCOCCOCCO2 0.815%
CCCOc1ccc(C(C)=O)cc1CC(C(N)=O)C(N)=O -1.92%
COc1ccc2c(c1)Cc1sc(NC(=O)c3ccccc3)nc1-2 -2.64%
NC(=O)c1nsc(C(=O)N(c2ccccc2)C(C(=O)NCC2CCCO2)c2ccc3ncccc3c2)c1N (configuration not stated) 0.907%
O=C(Nc1ccc(S(=O)(=O)Nc2ncccn2)cc1)C1CC(=O)N(c2ccc(Cl)cc2)C1 (configuration not stated) -2.03%
CCOC(=O)C1CCCN(C(=O)c2ccc(S(=O)(=O)Nc3ccccc3OC)cc2)C1 (configuration not stated) 4.12%
O=C(NCCc1ccccn1)C1CCCN1S(=O)(=O)c1ccc(Cl)cc1 (configuration not stated) 2.82%
Cn1c(SCC(=O)Nc2ccc3c(c2)OCCO3)nnc1-c1ccncc1 -2.11%
CCOC(=O)c1cccc(P(C)(C)=O)c1 -1.87%
COc1ccccc1NC(=O)c1ccc(NC(=O)C2COc3ccccc3O2)cc1 (configuration not stated) -1.04%
C=CC[n+]1c(-c2ccc(Cl)cc2Cl)csc1Nc1c(C)n(C)n(-c2ccccc2)c1=O -13.5%
S=C(Nc1cccnc1)Nc1cccc2cnccc12 -0.94%
CCN(C(=S)Nc1cccnc1)c1cccc2ccccc12 -3.41%
O=c1c2ccccc2nnn1CSc1nc2ccccc2c(=O)n1CCCO 1.38%
O=C(NC(=S)Nc1ccccc1N1CCCC1)c1ccco1 -10.3%
Cc1cc2c(OCC(O)CNC3CCCCC3)cccc2[nH]1 (configuration not stated) -6.61%
CC1=CS(=O)(=O)CC1Sc1ncn[nH]1 (configuration not stated) -1.01%
Oc1ccc(CNc2ccccc2O)cc1 -2.41%
COc1cccc(CNc2cccc3cccnc23)c1O -0.684%
Cc1ccccc1N(C(=O)c1snc(C(N)=O)c1N)C(C)C(=O)NC1CCCCC1 (configuration not stated) 0.295%
CC(=O)Nc1ccc(NCc2ccc(C)s2)cc1 1.27%
CCOc1c(O)ccc(/C=C2\SC(=S)NC2=O)c1[N+](=O)[O-] -7.61%
Cc1ccc(Cl)c(OCC(=O)Nc2cc(S(=O)(=O)N3CCOCC3)ccc2N2CCCC2)c1 1.64%
COc1ccc(CN(C(=O)CN2C(=O)NC3(CCC(C)CC3)C2=O)C(C)Cc2cccs2)cc1 (configuration not stated) -1.57%
c1ccc(-c2nc(N3CCOCC3)c3ccccc3n2)nc1 -3.18%
CCc1nnc(NC(=O)COc2ccc3c(c2)OCO3)s1 -3.47%
CN1CCCCc2c1nc1ccccc1c2N (tested in a mixture with another compound) -14%
COc1cc(/C=C/C(=O)OCC(=O)NNC(=O)c2cc(Cl)ccc2OC)ccc1O 3.64%
Cc1cc(OCC(=O)Nc2ccccc2N2CCCCC2)ccc1C(C)C 2.21%
FC(F)(F)c1ccc(N/N=C/c2cccnc2)nc1 -1.15%
COc1ccccc1/C=N/Nc1cc(C)nc(N2CCOCC2)n1 11.2%
N#Cc1cc(-c2ccccc2)cnc1Sc1ccc(Cl)cc1 6.46%
CN1CC2(Cc3c1ccc1ccccc31)C(=O)OC(C)(C)OC2=O -0.443%
CC1=NOC(=O)/C1=C\c1ccc(-c2ccc(Cl)c(C(=O)O)c2)o1 -10.8%
Cc1cc(=O)cc(C)n1-c1ccc(O)cc1 -3%
CSc1ncccc1C(=O)OCC(=O)N1CC2(C)CC1CC(C)(C)C2 (configuration not stated) -1.03%
Cn1c(=O)cc(SCC(=O)N2CCOCC2)c2ccc(Cl)cc21 -0.94%
